Source: PubChem BioAssay
Where “and” joins values, the source holds several entries; their conditions need not be identical. Identical values can stand only once. More than one record can exist for a structure, and the calls need not agree. Calls of active or inactive are those of the source.

What was measured:
[1] = system: PRMT1 (protein arginine N-methyltransferase 1); assay: PRMT1 binders on small-molecule microarrays, primary screen, biochemical, small-molecule microarray, 635 nm fluorescence (AID 1088); conditions: small-molecule microarray binding, higher = more signal;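 note: binding of Prmt1 protein to compounds spotted on small-molecule microarray slides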
[2] = yeast growth modulation, basal conditions, primary screen, YJM789 clinical isolate, OD600, 24 h (AID 1089);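 note: growth of clinical yeast isolate S. cerevisiae YJM 789 seeded 1000 cells per well; test concentration not given here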; conditions: S. cerevisiae YJM789 growth, higher = more signal, called active from +8 up or from −8 down
[3] = fission yeast growth modulation, primary screen, strain 972, OD600, 24 h, no modulator (AID 1090);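 note: basal condition with compound alone and no growth modifier present; test concentration not given here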; conditions: S. pombe 972 growth, higher = more signal, called active from +8 up or from −8 down
[4] = S. cerevisiae growth modulation with rapamycin, primary screen, strain BY4716, OD600, 96 h (AID 1091); conditions: higher = more signal, called active from +8 up or from −8 down; note: test concentration not given here
[5] = target: Torsin-1A-interacting protein 2 (Homo sapiens) (UniProt Q8NFQ8); assay: LULL1 binders on small-molecule microarray, primary screen, cell lysate, human LULL1 lysate, 635/667 nm fluorescence (AID 1092); conditions: hLULL1 lysate binding, 635 nm fluorescence, higher = more signal;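 note: probe is lysate of COS7 cells overexpressing human LULL1; score merges per-feature 667 nm fluorescence with signal-to-noise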
Chain of Torsin-1A-interacting protein 2 (Homo sapiens) (Q8NFQ8 whole entry, looked up): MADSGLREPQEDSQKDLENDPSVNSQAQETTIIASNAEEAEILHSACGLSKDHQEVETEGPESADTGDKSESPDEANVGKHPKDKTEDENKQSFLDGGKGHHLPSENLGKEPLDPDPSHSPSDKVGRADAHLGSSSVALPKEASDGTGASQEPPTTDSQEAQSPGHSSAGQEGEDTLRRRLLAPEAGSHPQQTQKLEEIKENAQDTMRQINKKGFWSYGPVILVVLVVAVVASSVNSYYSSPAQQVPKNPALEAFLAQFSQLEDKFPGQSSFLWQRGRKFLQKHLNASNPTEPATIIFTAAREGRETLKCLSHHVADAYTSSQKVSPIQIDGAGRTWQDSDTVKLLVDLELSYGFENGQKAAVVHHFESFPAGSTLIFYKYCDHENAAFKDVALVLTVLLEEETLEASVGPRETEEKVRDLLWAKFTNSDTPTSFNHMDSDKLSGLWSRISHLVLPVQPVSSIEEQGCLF

[6] = E. coli growth modulation, two-sided OD650, primary screen, E. coli filamentation project, strain DRC41, 24 h (AID 1093); conditions: OD650, 24 h, higher = more signal, called active from +8 up or from −8 down;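 note: MC1000 strain lacking acrAB efflux and sulA so SOS filamentation is blocked; test concentration not given here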
[7] = small-molecule microarray binders of probe aLefty2, primary screen, biochemical, biotinylated probe, 635/667 nm fluorescence (AID 1094); conditions: higher = more signal;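 note: score merges spot fluorescence near 667 nm with spot signal-to-noise ratio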
[8] = system: Noggin (protein binding on small-molecule microarray); assay: Noggin binders on small-molecule microarray, primary screen, biochemical, 635/667 nm fluorescence (AID 1095); conditions: 635 nm fluorescence, higher = more signal;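 note: score merges 667 nm feature fluorescence with signal to noise over triplicate slides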
[9] = target: Neurogenic locus notch homolog protein 3 (Homo sapiens) (UniProt Q9UM47); assay: NOTCH3 binders on small-molecule microarray, primary screen, biochemical, 635/667 nm fluorescence (AID 1096); conditions: NOTCH3 binding, 635 nm fluorescence, higher = more signal
Chain of Neurogenic locus notch homolog protein 3 (Homo sapiens) (Q9UM47 whole entry, looked up): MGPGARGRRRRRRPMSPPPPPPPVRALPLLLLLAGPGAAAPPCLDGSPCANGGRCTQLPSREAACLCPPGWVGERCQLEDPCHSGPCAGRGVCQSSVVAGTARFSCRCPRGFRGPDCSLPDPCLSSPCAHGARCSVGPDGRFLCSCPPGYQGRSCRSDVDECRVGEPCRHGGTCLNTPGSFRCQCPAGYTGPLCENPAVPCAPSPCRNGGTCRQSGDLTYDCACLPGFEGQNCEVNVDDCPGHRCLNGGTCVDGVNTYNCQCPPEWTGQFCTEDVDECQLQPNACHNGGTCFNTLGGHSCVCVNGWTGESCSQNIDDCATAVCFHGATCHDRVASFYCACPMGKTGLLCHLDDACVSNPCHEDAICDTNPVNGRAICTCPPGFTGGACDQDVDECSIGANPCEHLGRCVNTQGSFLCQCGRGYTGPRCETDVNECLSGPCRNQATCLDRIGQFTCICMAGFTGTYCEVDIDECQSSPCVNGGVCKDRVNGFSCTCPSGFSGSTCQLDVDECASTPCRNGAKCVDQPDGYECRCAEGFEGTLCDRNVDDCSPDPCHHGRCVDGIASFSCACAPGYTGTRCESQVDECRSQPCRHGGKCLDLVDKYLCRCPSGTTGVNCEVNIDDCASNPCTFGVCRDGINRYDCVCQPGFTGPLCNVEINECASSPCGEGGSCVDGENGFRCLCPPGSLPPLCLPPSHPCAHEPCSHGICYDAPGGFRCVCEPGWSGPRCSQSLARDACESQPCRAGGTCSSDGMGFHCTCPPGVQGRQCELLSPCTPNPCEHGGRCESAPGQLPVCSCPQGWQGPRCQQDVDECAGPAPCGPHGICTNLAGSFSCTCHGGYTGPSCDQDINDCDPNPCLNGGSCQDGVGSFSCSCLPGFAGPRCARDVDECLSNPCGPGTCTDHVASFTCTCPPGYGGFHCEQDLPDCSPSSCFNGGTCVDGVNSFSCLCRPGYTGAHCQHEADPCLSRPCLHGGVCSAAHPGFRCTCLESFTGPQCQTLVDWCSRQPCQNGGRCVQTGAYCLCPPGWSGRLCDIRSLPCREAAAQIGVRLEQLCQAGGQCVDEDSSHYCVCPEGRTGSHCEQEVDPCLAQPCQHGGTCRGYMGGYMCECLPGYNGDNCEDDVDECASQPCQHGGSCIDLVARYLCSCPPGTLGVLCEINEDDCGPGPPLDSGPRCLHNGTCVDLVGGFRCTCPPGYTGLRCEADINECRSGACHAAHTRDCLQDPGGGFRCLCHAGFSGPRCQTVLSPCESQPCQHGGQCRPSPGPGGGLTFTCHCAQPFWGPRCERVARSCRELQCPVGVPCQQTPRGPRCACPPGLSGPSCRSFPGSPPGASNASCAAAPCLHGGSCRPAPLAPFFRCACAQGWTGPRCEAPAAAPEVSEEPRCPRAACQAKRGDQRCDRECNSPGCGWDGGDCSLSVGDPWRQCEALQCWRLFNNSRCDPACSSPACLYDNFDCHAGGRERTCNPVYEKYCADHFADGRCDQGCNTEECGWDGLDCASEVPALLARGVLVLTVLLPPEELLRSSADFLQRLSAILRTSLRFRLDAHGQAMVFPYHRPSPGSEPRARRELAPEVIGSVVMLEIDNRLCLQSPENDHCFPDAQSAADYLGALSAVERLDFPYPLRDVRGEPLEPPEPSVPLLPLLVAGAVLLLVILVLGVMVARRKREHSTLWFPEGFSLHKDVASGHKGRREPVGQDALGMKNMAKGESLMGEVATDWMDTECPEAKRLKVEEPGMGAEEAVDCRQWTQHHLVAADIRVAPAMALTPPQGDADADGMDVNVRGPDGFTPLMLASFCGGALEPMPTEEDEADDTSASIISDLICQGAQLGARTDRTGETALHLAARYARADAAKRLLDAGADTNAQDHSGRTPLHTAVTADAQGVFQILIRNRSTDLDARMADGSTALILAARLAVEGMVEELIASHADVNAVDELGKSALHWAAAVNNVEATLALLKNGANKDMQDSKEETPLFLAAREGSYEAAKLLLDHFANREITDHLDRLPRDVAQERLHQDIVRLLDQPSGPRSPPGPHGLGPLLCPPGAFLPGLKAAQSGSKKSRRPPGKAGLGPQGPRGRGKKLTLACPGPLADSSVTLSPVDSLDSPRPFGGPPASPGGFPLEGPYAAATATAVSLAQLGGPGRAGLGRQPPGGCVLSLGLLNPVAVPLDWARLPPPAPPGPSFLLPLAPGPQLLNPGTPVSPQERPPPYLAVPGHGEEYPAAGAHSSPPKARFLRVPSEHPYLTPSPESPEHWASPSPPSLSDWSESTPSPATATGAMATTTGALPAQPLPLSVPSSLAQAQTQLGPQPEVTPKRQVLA

[10] = small-molecule microarray binders of probe aEGFR, primary screen, biochemical, biotinylated probe, 635/667 nm fluorescence (AID 1097); conditions: higher = more signal;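 note: probe is a biotinylated anti-EGFR antibody binding compounds printed on slides; score combines fluorescence near 667 nm and signal to noise of each spot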
[11] = system: Plasmodium falciparum Sir2 (PF13_0152, Sir2A); assay: pfSir2 binders on small-molecule microarrays, primary screen, biochemical, small-molecule microarray, 635 nm fluorescence (AID 1098); conditions: small-molecule microarray binding, fluorescence 635 nm; higher = more signal;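 note: score merges spot fluorescence intensity with its signal-to-noise ratio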
[12] = small-molecule microarray binders of probe aDKK1, primary screen, biochemical, biotinylated probe, 635/667 nm fluorescence (AID 1099); conditions: higher = more signal;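 note: score merges 667nm spot fluorescence with signal to noise across triplicate slides; reference of the scale not given here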
[13] = small-molecule microarray binders of probe aCHRDL2, primary screen, biochemical, biotinylated probe, 635/667 nm fluorescence (AID 1100); conditions: higher = more signal
[14] = splicing luciferase reporter signal modulators, primary screen, spliceosome inhibition project, cell-based, HEK293, splice +/- reporter (AID 1101); conditions: luminescence, 24 h, higher = more signal, called active from +8 up or from −8 down;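 note: HEK293 cells carrying a splicing-competent luciferase reporter gene; test concentration not given here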
[15] = target: Fibroblast growth factor 10 (Homo sapiens) (UniProt O15520); assay: FGF10 binders on small-molecule microarrays, primary screen, biochemical, small-molecule microarray, 635 nm fluorescence (AID 1102); conditions: FGF10 binding, fluorescence 635 nm, higher = more signal
Chain of Fibroblast growth factor 10 (Homo sapiens) (O15520 whole entry, looked up): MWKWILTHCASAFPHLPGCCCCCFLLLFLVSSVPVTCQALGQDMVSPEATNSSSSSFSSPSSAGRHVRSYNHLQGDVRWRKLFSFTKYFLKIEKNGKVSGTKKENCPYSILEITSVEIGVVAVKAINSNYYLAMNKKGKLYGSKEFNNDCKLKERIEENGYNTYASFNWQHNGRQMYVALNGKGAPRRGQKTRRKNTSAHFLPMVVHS

[16] = system: glycogen synthase kinase-3 (GSK3A per assay name; protocol says GSK3B); assay: GSK3 binders on small-molecule microarrays, primary screen, biochemical, small-molecule microarray, 635 nm fluorescence, GSK3A (AID 1103); conditions: small-molecule microarray binding, fluorescence 635 nm; higher = more signal; note: the record names both GSK3A and GSK3B
[17] = target: Epidermal growth factor receptor (Homo sapiens) (UniProt P00533); assay: EGFR binders on small-molecule microarrays, primary screen, biochemical, small-molecule microarray, 635 nm fluorescence (AID 1104); conditions: EGFR binding, higher = more signal;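 note: score merges 667 nm emission intensity with spot signal to noise over triplicate slides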
Chain of Epidermal growth factor receptor (Homo sapiens) (P00533 whole entry, looked up): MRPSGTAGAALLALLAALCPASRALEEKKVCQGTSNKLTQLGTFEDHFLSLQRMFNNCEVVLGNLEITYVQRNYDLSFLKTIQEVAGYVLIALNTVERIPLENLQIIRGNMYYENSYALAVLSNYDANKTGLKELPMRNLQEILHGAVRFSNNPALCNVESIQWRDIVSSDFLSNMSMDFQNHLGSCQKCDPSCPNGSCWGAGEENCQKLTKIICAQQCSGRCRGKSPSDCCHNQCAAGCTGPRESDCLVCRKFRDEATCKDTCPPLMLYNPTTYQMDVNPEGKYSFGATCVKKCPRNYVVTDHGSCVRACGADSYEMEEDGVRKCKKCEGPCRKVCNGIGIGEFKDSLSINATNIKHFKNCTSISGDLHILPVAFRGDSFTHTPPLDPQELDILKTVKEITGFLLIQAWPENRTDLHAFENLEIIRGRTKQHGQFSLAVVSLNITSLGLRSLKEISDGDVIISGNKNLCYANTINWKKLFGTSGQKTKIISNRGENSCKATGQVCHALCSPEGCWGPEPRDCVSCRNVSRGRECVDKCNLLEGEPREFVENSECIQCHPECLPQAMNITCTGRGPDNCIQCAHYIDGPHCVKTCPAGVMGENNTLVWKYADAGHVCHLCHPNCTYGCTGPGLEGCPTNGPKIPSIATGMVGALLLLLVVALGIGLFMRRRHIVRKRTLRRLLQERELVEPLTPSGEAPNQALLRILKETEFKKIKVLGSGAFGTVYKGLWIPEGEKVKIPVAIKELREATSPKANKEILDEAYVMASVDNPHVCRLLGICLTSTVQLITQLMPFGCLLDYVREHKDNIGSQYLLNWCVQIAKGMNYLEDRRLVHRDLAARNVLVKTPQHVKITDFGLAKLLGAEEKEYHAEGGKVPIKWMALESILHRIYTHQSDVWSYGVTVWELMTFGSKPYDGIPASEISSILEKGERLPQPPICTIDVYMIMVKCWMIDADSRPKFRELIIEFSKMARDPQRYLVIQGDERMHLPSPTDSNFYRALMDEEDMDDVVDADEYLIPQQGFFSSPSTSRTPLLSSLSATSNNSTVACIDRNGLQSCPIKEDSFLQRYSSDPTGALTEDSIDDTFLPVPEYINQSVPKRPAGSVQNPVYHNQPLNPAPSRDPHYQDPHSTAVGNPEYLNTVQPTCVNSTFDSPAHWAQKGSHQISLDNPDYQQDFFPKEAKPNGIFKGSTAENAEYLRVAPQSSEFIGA

[18] = target: Follistatin-related protein 3 (Homo sapiens) (UniProt O95633); assay: FSTL3 binders on small-molecule microarrays, primary screen, biochemical, small-molecule microarray, 635 nm fluorescence (AID 1105); conditions: FSTL3 binding, higher = more signal;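 note: score merges emission near 667 nm and signal to noise per printed spot across three slides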
Chain of Follistatin-related protein 3 (Homo sapiens) (O95633 whole entry, looked up): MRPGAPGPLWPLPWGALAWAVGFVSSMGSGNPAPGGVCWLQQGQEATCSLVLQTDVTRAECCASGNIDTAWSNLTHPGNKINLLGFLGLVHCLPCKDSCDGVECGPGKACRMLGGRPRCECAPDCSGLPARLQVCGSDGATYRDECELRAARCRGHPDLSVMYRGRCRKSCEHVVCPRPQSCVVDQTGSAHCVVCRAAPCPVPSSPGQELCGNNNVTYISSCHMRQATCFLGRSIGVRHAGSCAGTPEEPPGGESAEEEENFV

[19] = target: Dickkopf-related protein 1 (Homo sapiens) (UniProt O94907); assay: DKK1 binders on small-molecule microarrays, primary screen, biochemical, small-molecule microarray, 635 nm fluorescence scan (AID 1106); conditions: DKK1 binding, higher = more signal;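 note: score merges emission near 667 nm with signal to noise over three replicate slides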
Chain of Dickkopf-related protein 1 (Homo sapiens) (O94907 whole entry, looked up): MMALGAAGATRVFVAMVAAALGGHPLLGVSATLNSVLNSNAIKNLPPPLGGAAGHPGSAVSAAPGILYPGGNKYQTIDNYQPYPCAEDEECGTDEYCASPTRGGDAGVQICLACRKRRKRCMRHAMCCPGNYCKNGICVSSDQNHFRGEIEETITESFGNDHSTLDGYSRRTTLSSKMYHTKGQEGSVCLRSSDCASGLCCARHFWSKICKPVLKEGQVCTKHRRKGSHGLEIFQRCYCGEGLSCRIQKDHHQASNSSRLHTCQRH

[20] = system: Inhibin beta A chain (activin A); assay: INHBA (activin A) binders on microarrays, primary screen, biochemical, small-molecule microarray, 635 nm fluorescence scan (AID 1107); conditions: small-molecule microarray binding, higher = more signal;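 note: mouse activin A protein probed at 4.33 µg/mL on printed slides; score merges bound-protein fluorescence near 667 nm with spot signal-to-noise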

Structure (SMILES)	composite z-score [1]	z-score [2]	z-score [3]	z-score [4]	composite z-score [5]	z-score [6]	composite z-score [7]	composite z-score [8]	composite z-score [9]	composite z-score [10]	composite z-score [11]	composite z-score [12]	composite z-score [13]	z-score [14]	composite z-score [15]	composite z-score [16]	composite z-score [17]	composite z-score [18]	composite z-score [19]	composite z-score [20]
C[C@@H]1CC[C@@H](C(=O)O)N[C@H]1c1ccc(-c2ccco2)cc1	1.06	0.804 (inactive)	-0.383 (inactive)	-0.476 (inactive)	0.534	-0.0778 (inactive)	0.0331	1.26	0.945	-0.115	1.04	-0.187	-0.826	0.0295 (inactive)	0.614	0.722	0.946	1.44	0.951	0.805
COC(=O)C1=C2N(Cc3ccccc3)C(C)=C(C(=O)OC)[C@@H](c3ccccc3)N2C(=O)[C@](O)(C(=O)OC)C1	0.691 and 0.144	-0.149 (inactive) and -0.0628 (inactive)	-0.925 (inactive) and -0.134 (inactive)	-1.34 (inactive) and -0.299 (inactive)	1.8 and -0.466	0.788 (inactive) and -0.0132 (inactive)	-0.142 and -0.235	1.14 and 0.796	0.81 and 0.263	-0.142 and -0.133	0.271 and 0.0802	-0.17 and -0.241	-0.684 and -0.512	-0.229 (inactive) and 0.213 (inactive)	0.622 and 0.395	0.943 and 0.479	0.273 and 0.585	0.963 and 0.359	0.916 and 0.574	-0.146 and 0.22
CCOC(=O)c1ccc(NC(=O)O[C@H]2[C@H](OC(=O)Nc3ccccc3)[C@H](OC(=O)Nc3ccccc3)[C@@H](OC)O[C@@H]2CO)cc1	1.53	1.65 (inactive) and 0.863 (inactive)	1.87 (inactive) and 1.43 (inactive)	-1.19 (inactive) and 8.89 (active)	3.01 and 3.02	0.626 (inactive) and 0.455 (inactive)	0.375 and 0.0544	0.536 and 1.04	1.04 and 1.05	0.445 and -0.0118	1.45 and 1.74	0.968 and 0.673	0.873 and 0.902	-0.285 (inactive) and -0.997 (inactive)	1.27 and 0.968	1.31 and 1.33	0.591 and 0.218	1.39 and 1.38	0.531 and 0.259	0.888 and 0.327
C=C[C@H](C)[C@H](O)c1ccc(O)c2ccccc12	-0.0037 and -0.738	-3.96 (inactive) and -3.22 (inactive)	-10.7 (active) and -6.18 (inactive)	4.04 (inactive) and 4.01 (inactive)	0.48 and 0.622	1.84 (inactive) and 1.81 (inactive)	-0.274 and -0.168	-0.431 and -0.211	-0.283 and -0.073	-0.275 and -0.203	-0.826 and -0.608	-0.338 and -0.232	0.151 and -0.0669	-2.7 (inactive) and -1.54 (inactive)	-1.16 and 0.187	-0.0928 and -0.78	-0.989 and 0.375	-0.433 and -0.63	-0.644 and -0.0107	0.794 and 0.956
CC(CO)N1C(=O)[C@@H]2C3C(=O)OCCC=C[C@H]3OC23C=CCN(c2ccc(Cl)cc2)C(=O)[C@@H]13 (stereo not given in full)	-1.06 and 1.32	1.37 (inactive) and -1.45 (inactive)	0.628 (inactive) and -1.21 (inactive)	0.872 (inactive) and -0.713 (inactive)	-0.81 and 3.57	0.226 (inactive) and -0.379 (inactive)	0.149 and -0.0998	-2.2 and -0.556	-1.43 and 0.107	-0.186 and -0.0788	1.13 and 1.84	-0.0514 and 0.0818	0.574 and 0.715	0.14 (inactive) and 0.899 (inactive)	-1.16 and 0.322	-1.61 and -0.251	-0.911 and -0.867	-1.14 and -0.558	-1.33 and -0.412	0.137 and 0.88
C=CCN(C(=O)C1N(c2c(Cl)cccc2CO)C(=O)C2C(C(=O)O)C3C=CC21O3)c1ccc(OC)cc1 (stereo not given)	-0.406 and -0.949	0.188 (inactive) and -1.76 (inactive)	0.0331 (inactive) and -1.23 (inactive)	-0.362 (inactive) and -0.691 (inactive)	-0.51 and -1.41	1.82 (inactive) and 2.06 (inactive)	-0.652 and -0.252	-1.05 and -1.85	-0.306 and -0.737	-0.327 and -0.236	1.51 and -0.251	-0.0248 and -0.257	0.804 and 0.73	-1.1 (inactive) and -0.88 (inactive)	-1.56 and -2.01	-1.29 and -0.754	-1.86 and -2.26	-1.4 and -2.14	-1.99 and -2.35	-1.12 and -3.24
